Data as given in the supplement of paper PMC7380943.
Where a name gives a salt, the structure may show the parent alone. ± gives the standard deviation of the averaged measurements.

Columns and labels:
[1] = tested on: CLZ3 (HCA2 human fibroblast dual HR-NHEJ reporter); experiment: NHEJ repair efficiency (GFP+ cells) relative to control (log10 fold); higher = more non-homologous end joining; settings: 5 µM; doxycycline 0.5 ug/mL
[2] = tested on: CLZ3 (HCA2 human fibroblast dual HR-NHEJ reporter); experiment: HR repair efficiency (tdTomato+ cells) relative to control (log10 fold); higher = more homologous recombination; settings: 5 µM; doxycycline 0.5 ug/mL
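Wherever HR repair efficiency (tdTomato+ cells) relative to control is given: compound given one day before doxycycline, which switches on I-SceI endonuclease expression to create double-strand breaks within the integrated reporter.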
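Wherever NHEJ repair efficiency (GFP+ cells) relative to control is given: compound given one day ahead of doxycycline, which switches on I-SceI endonuclease to cut the chromosomally integrated reporter and create DSBs.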

Row | SMILES | NHEJ repair efficiency (log10) [1] | HR repair efficiency (log10) [2]
1 | CCN1C[C@]2(COC)[C@H](O)C[C@H](OC)[C@]34C1[C@H]([C@H](OC)[C@H]23)[C@@]1(OC(C)=O)C[C@H](OC)[C@@]2(O)C[C@@H]4[C@@H]1[C@H]2OC(=O)c1ccc(OC)cc1 [Yunaconitine] | -0.0536 | -0.204
2 | CC(C)=CCCC(C)(O)C1CCC2(C)C1C(O)CC1C3(C)CCC(O)C(C)(C)C3C(OC3OC(CO)C(O)C(O)C3O)CC12C (stereo not drawn) [R-Ginsenoside Rh1] | -0.0562 | 0.0565
3 | CCN1C[C@]2(COC)[C@H](O)C[C@H](OC)[C@@]34[C@@H]5C[C@@]6(O)[C@H](OC(=O)c7ccccc7)[C@@H]5[C@@](OC(C)=O)([C@@H]([C@H](OC)[C@H]23)[C@@H]14)[C@@H](O)[C@@H]6OC [Aconitine] | -0.148 | 0.0783
4 | COc1cc2c(cc1O)C[C@@H]1NCCc3cc(OC)c(O)c-2c31 [Norisoboldine] | -0.132 | -0.0981
5 | COC[C@]12CN(C)C3[C@@H]4[C@H](OC)[C@H]1[C@@]3([C@@H](OC)C[C@H]2O)[C@@H]1C[C@@]2(O)[C@H](OC(=O)c3ccccc3)[C@@H]1[C@]4(O)[C@@H](O)[C@@H]2OC [Benzoylmesaconine] | -0.0412 | -0.144
6 | CCN1C[C@]2(COC)CC[C@H](O)C34C1C([C@H](OC)[C@@H]32)[C@]1(O)[C@@H]2[C@H]4CC([C@@H](OC)[C@@H]1O)[C@@H]2O [Fuziline] | 0.0177 | 0.0271
7 | CC(C)c1cc2c(c(O)c1O)[C@@]1(C(=O)O)CCCC(C)(C)[C@@H]1CC2 [Carnosic acid] | 0.106 | 0.167
8 | CN(C)CCc1ccc(O)cc1 [Hordenine] | -0.0244 | 0.111
9 | O=C1C=CC[C@@H]2[C@H]3CCCN4CCC[C@@H](CN12)[C@@H]34 [Sophocarpine] | -0.0254 | 0.165
10 | CCC(C)C(=O)O[C@@H]1[C@@H](OC(C)=O)[C@]2(C)[C@H](C(C)=O)CC[C@@]23O[C@]32CC[C@H]3C[C@@H](O[C@H]4C[C@@H](OC)[C@H](O[C@@H]5O[C@H](C)[C@@H](O)[C@@H](OC)[C@H]5O)[C@@H](C)O4)CC[C@]3(C)[C@@H]12 (stereo partly drawn) [Tenacissoside H] | -0.0163 | 0.0233
11 | CC[C@H]1CN2CC[C@]3(C(=O)Nc4ccccc43)[C@@H]2C[C@@H]1/C(=C\OC)C(=O)OC [Rhynchophylline] | -0.15 | -0.0611
12 | C=C[C@@H]1C2=CCOC(=O)C2=CO[C@H]1O[C@@H]1O[C@H](CO)[C@@H](O)[C@H](O)[C@H]1O [Gentiopicrin] | -0.0046 | 0.0966
13 | COC[C@]12CN(C)[C@@H]3[C@@H]4[C@H](OC)[C@H]1[C@@]3([C@@H](OC)C[C@H]2O)[C@@H]1C[C@@]2(O)[C@H](OC(=O)c3ccccc3)[C@@H]1[C@]4(OC(C)=O)[C@@H](O)[C@@H]2OC [Mesaconitine] | -0.0215 | 0.0192
14 | CCN1C[C@@]2(COC)[C@H]3[C@@H](OC)[C@H]4C1[C@]3([C@@H](OC)C[C@H]2OC(C)=O)[C@@H]1C[C@@]2(O)[C@H](OC(=O)c3ccccc3)[C@@H]1[C@]4(OC(C)=O)[C@@H](O)[C@@H]2OC [Acetylaconitine] | -0.0797 | -0.0667
15 | O=C1C[C@@H]2OCC=C3CN4CC[C@]56c7ccccc7N1[C@H]5[C@H]2[C@H]3C[C@H]46 [Strychnine] | 0.104 | -0.0183
16 | c1c2c(cc3c1OCO3)-c1cc3ccc4c(c3c[n+]1CC2)OCO4 [Coptisine Chloride] | -0.16 | 0.0577
17 | CCN1C[C@]2(COC)CC[C@H](O)[C@]34C1[C@H]([C@H](OC)[C@H]23)[C@@]1(O)C[C@H](OC)[C@H]2C[C@@H]4[C@@H]1[C@H]2O [Neoline] | -0.0435 | -0.186
18 | O=c1ccc2cc(O[C@@H]3O[C@H](CO)[C@@H](O)[C@H](O)[C@H]3O)c(O)cc2o1 [Aesculin] | 0.023 | 0.148
19 | CCN1C[C@]2(COC)CC[C@H](O)[C@]34C1[C@@](O)([C@@H](OC)[C@H]23)[C@@]1(O)C[C@H](OC)[C@H]2C[C@@H]4[C@@H]1[C@H]2OC [Delsoline] | -0.0325 | 0.0487
20 | O=C/C=C/c1ccccc1 [Cinnamaldehyde] | 0.0683 | -0.0835
21 | O=c1cccc2n1CC1CC2CN2CCCCC12 (stereo not drawn) [Thermopsine] | 0.0072 | -0.25
22 | COc1cccc2c1cc([N+](=O)[O-])c1c(C(=O)O)cc3c(c12)OCO3 [Aristolochic acid A] | 0.203 | 0.0578
23 | COc1ccc(Cc2nccc3cc(OC)c(OC)cc23)cc1OC [Papaverine hydrochloride] | -0.296 | -0.22
24 | N#C/C=C1/C=C[C@@H](O)[C@H](O)[C@H]1O[C@@H]1O[C@H](CO)[C@@H](O)[C@H](O)[C@H]1O [Lithospermoside] | 0.0837 | 0.0424
25 | C[C@H]1C(=O)O[C@@H]2CCN3CC=C(COC(=O)[C@](C)(O)[C@]1(C)O)[C@H]23 [Monocrotaline] | -0.0165 | 0.0383

Row | SMILES | NHEJ repair efficiency (log10) [1] | HR repair efficiency (log10) [2]
26 | COc1cc(C(=O)OC2C3C=COC(OC4OC(CO)C(O)C(O)C4O)C3C3(CO)OC23)ccc1O (stereo not drawn) [Amphicoside Ii] | 0.0243 | -0.0261
27 | CC1(C)[C@H]2O[C@H]2[C@H]2[C@](C)(O)[C@@H]3CCC4[C@H](O)[C@@]3(C[C@@H](O)[C@@]21O)C[C@@]4(C)O [Rhodojaponin Iii] | 0.0171 | 0.0481
28 | COC(=O)C1=CCCN(C)C1 [Arecoline Hydrobromide] | 0.0326 | 0.0648
29 | CCN1C[C@]2(COC)[C@H](O)C[C@H](OC)[C@@]34[C@@H]5C[C@@]6(O)[C@H](OC(=O)c7ccccc7)[C@@H]5[C@@](O)([C@@H]([C@H](OC)[C@H]23)[C@@H]14)[C@@H](O)[C@@H]6OC [Benzoylaconine] | -0.0909 | 0.0403
30 | CCN1C[C@]2(OC(=O)c3ccccc3NC(C)=O)CC[C@H](OC)[C@@]34[C@@H]2C[C@@H]([C@@H]13)[C@@]1(O)C[C@H](OC)[C@H]2C[C@@H]4[C@]1(O)[C@H]2OC [Lappaconitine] | 0.147 | 0.0273
31 | COC[C@@]12CC[C@H](OC)[C@]34C(C([C@H](OC)[C@H]13)[C@]1(OC(C)=O)[C@H]3[C@@H](OC(=O)c5ccccc5)[C@](O)(C[C@H]34)[C@@H](OC)[C@@H]1O)N(C)C2 [Hypaconitine] | 0.0511 | 0.0965
32 | c1cc2c(cc1[C@H]1OC[C@H]3[C@@H]1CO[C@@H]3c1ccc3c(c1)OCO3)OCO2 [Sesamin] | 0.0857 | 0.185
33 | COc1ccc2c(c1OC)CN1CCc3cc4c(cc3C1C2)OCO4 (stereo not drawn) [Tetrahydroberberine] | -0.000562 | 0.103
34 | CN(C)Cc1c[nH]c2ccccc12 [Gramine] | 0.014 | -0.0905
35 | C[C@@H]1CC[C@H]2[C@@H](C)C(=O)O[C@@H]3O[C@@]4(C)CC[C@@H]1[C@]32OO4 [Artemisinin] | 0.1 | 0.328
36 | COC(=O)C1=CCCN(C)C1 [Arecoline] | 0.0763 | 0.183
37 | CC1=C2C[C@H]3[C@@H](CC(=O)[C@H]4C[C@@H](O)CC[C@@]43C)[C@@H]2CC[C@]12O[C@@H]1C[C@H](C)CN[C@H]1[C@H]2C [Peimisine] | -0.0359 | -0.00991
38 | C=C[C@H]1[C@H](O[C@@H]2O[C@H](CO)[C@@H](O)[C@H](O)[C@H]2O)OC=C2C(=O)OCC[C@H]21 [Sweroside] | 0.0688 | 0.0254
39 | O=c1cccc2n1C[C@@H]1CNC[C@H]2C1 [Cytisine] | 0.00702 | 0.264
40 | CC(=O)OC[C@]12[C@H](OC(C)=O)[C@H](OC(C)=O)[C@@H]3[C@@H](OC(C)=O)[C@@]14O[C@@]3(C)COC(=O)c1cccnc1CCC(C)C(=O)O[C@@H]([C@H](OC(=O)c1ccccc1)[C@@H]2OC(C)=O)[C@]4(C)O (stereo partly drawn) [Wilforine] | -0.122 | 0.027
41 | COc1cc([C@H]2OC[C@H]3[C@H]2CO[C@@H]3c2cc(OC)c(O[C@@H]3O[C@H](CO)[C@@H](O)[C@H](O)[C@H]3O)c(OC)c2)cc(OC)c1O[C@@H]1O[C@H](CO)[C@@H](O)[C@H](O)[C@H]1O [Eleutheroside D] | 0.0455 | -0.0848
42 | CCC1=C[C@H]2CN3CCc4c([nH]c5ccccc45)[C@](C(=O)OC)(C2)[C@H]13 [Catharanthine] | 0.00477 | 0.0298
43 | COc1cc2c(cc1OC)[C@@]13CCN4CC5=CCO[C@H]6CC(=O)N2[C@H]1[C@H]6[C@H]5C[C@H]43 [Brucine] | -0.228 | -0.24
44 | CN[C@@H](Cc1c[nH]c2ccccc12)C(=O)O [Abrine] | -0.159 | -0.21
45 | O=c1ccc2cc(O[C@@H]3O[C@H](CO)[C@@H](O)[C@H](O)[C@H]3O)c(O)cc2o1 [Esculin Sesquihydrate] | 0.0261 | 0.046
46 | CC(C)=CCOc1c2occc2cc2ccc(=O)oc12 [Imperatorin] | 0.0993 ± 0.22 | 0.135 ± 0.28
47 | CCN1C[C@]2(COC)[C@H](O)C[C@H](OC)[C@]34C1[C@H]([C@H](OC)[C@H]23)[C@@]1(OC(C)=O)C[C@H](OC)[C@@H]2C[C@@H]4[C@@H]1[C@H]2OC(=O)c1ccccc1 [13-Dehydroxyindaconintine] | 0.0298 | -0.0247
48 | CCN1C[C@]2(C)CC[C@H](OC)[C@@]34C1[C@]1(OCO[C@@]15C[C@H](OC)[C@H]1C[C@]3(O)[C@@H]5[C@H]1OC)[C@@H](OC(C)=O)[C@H]24 [Deltaline] | -0.125 | -0.263
49 | C[C@H]1CC[C@H]2[C@H](C)[C@@H]3CC[C@@H]4[C@@H](C[C@H]5[C@H]4C[C@@H](O)[C@H]4C[C@@H](O)CC[C@@]45C)[C@@H]3CN2C1 [Hupehenine] | 0.00613 | -0.0543
